# GAA inh: inhibitors of human lysosomal alpha-glucosidase. P10253. purified human GAA, 4-MU-alpha-glucoside fluorescence. Potency, µM (series often up to 76.9 µM), inactives show at the highest dose activity change, negative = inhibition, actives largely listed as inhibitors. 0.005% of 200,000 active;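 also: potency is read from the fitted curve at half-maximal effect; plate controls were uninhibited enzyme wells for no effect and no-enzyme background for full effect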
#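 Human alpha-glucosidase, 4 nM, pre-mixed with test compounds before 400 uM 4-methylumbelliferyl substrate; 20 min room temperature at pH 5.0. Fluorescence read after pH 10 stop; AC50 values from Hill-equation fits.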
# aGal spleen mod: inhibits or activates alpha-galactosidase in human spleen homogenate; Potency, µM (series often up to 80 µM), for inactives: at the top dose activity change, negative = inhibition, actives largely listed as inhibitors; P06280; human spleen homogenate, 4MU-alpha-Gal fluorescence, 40 min; 0.008% of 240,000 active;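 also: potency is read from the fitted curve at half-maximal effect; 0% = enzyme with vehicle and -100% = no enzyme basal signal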
# Target sequence (P06280 32-429 limits assumed): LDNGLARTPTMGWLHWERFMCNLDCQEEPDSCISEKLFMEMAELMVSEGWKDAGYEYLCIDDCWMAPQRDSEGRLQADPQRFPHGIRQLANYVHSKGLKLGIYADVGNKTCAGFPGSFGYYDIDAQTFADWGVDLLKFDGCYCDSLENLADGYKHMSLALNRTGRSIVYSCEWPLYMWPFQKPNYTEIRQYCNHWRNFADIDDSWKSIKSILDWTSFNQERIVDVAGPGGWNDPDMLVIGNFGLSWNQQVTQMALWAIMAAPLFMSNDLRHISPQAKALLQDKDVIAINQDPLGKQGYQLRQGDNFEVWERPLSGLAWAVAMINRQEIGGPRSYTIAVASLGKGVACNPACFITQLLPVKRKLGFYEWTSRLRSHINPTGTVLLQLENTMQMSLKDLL
#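 Fluorogenic readout (Ex 365/Em 440 nm) of 4-methylumbelliferone released from 1 mM 4-MU-alpha-galactoside by spleen homogenate, 40 min at 37C, pH 5.0. Data normalized to no-enzyme and enzyme controls; Hill-equation AC50 from compound titrations.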
# GAA glycogen mod: inhibitors or activators of human alpha-glucosidase glycogen cleavage; recombinant GAA, glycogen substrate, Amplex Red glucose oxidase fluorescence; Potency, µM (highest dose often 76.4 µM), for the others: top-dose activity change, negative = inhibition, actives largely listed as inhibitors; 0.38% of 300,000 active;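 also: potency is read from the fitted curve at half-maximal effect; 0% = full enzyme reaction and -100% = no-enzyme basal signal; the screen sought inhibitors and activators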
#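 qHTS, 1536-well; enzyme 4 nM final; cpd up to 77 uM; substrate bovine liver glycogen 30 ug; 50 mM citrate/phosphate pH 5.0, 0.01% Tween-20; 37 C, 40 min; Amplex Red detection 45 min RT; Hill fit → AC50.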
# N370S GC: inhibits or activates N370S mutant glucocerebrosidase. P04062. N370S GC spleen homogenate, 4MU-glucoside fluorescence. Potency, µM (series often up to 59.4 µM), without a hit: top-dose activity change, negative = inhibition, most hits filed as inhibitors. 0.092% of 330,000 active;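 also: potency is read from the fitted curve at half-maximal effect; 0% = full enzyme activity and -100% = no enzyme basal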
# aGlu spleen mod: lysosomal alpha-glucosidase (human) modulation | P10253 | human spleen homogenate, 4-MU-alpha-glucoside fluorescence | Potency, µM (titrated, usually from 79.9 µM), for inactives: at the highest dose activity change, negative = inhibition, actives largely listed as inhibitors | 0.006% of 240,000 active | AID 2112;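 also: potency is read from the fitted curve at half-maximal effect; 0% = enzyme with vehicle and -100% = no enzyme basal signal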
#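 AC50 values come from Hill-equation fits of concentration-response data, normalized to no-enzyme and full-activity controls. Enzyme source: 1 ug human spleen homogenate; 1 mM fluorogenic 4-MU glucoside, pH 5.0 citrate buffer, 37 C, 40 min.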
# GLA inh pH 4.5: alpha-galactosidase A (human) inhibition, pH 4.5 | 230,000 tested, under 10 active | purified enzyme, 4-MU-alpha-Gal fluorescence, pH 4.5 | activity change, negative = inhibition, % at 105 µM;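 also: 0% = full activity with enzyme and -100% = basal without enzyme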
# * hit, by the source's call; ? = inconclusive; · = not tested or not shown; ! = a repeat was not active; [ ] = another dose, or the depositor's remark. An excerpt weighted towards active compounds, which were near 0.43% of everything screened. Calls follow the shape of the dose curve; as a rule, active = well fitted curve in the direction sought with a large enough effect; inconclusive = small, poorly fitted or top-dose-only effect, or another doubt; inactive = no such curve, though single readings can be large; an effect the other way counts as inactive or inconclusive.
SMILES,GAA inh,aGal spleen mod,GAA glycogen mod,N370S GC,aGlu spleen mod,GLA inh pH 4.5
CO[C@@H]1c2cc(F)ccc2/C(=C\CCOC(=O)C/C=C/c2ccccc2)[C@H]1C,·,8.3%,·,-2.6%,4.9%,-15.1
COC(=O)N1CCN(/[N+]([O-])=N/Oc2ccc([N+](=O)[O-])cc2[N+](=O)[O-])CC1,·,11.7%,·,-4.9%,5.0%,·
CCCC(=O)NC(=S)Nc1ccccc1C(=O)OC,0.5%,-6.5%,-4.2%,6.5%[12.8 µM],-8.9%,3.9
Cc1cc(C)c2ccc3c(C)c(C)nc3c2[nH]1,?,-4.9%,6.5%,7.08µM*,·,-9.6
Cc1ccc(NC(=O)CCCc2nnc3n(C)c(=O)c4sccc4n23)cc1C,·,·,-4.1%[76.3 µM],·,·,·
COc1ccc(CNc2nc(-c3ccccc3CN(C)C)nc3ccccc23)c(OC)c1,·,0.7%,·,-7.2%,1.1%,-5.3
Fc1ccc(N=Cc2ccc[nH]2)cc1,·,·,-17.6%,-12.0%,·,·
Cc1ccc(N(CC(=O)Nc2ccc(Br)c(C)c2)S(=O)(=O)c2c(C)[nH]c(=O)[nH]c2=O)cc1,·,·,-14.0%[76.3 µM],11.2µM*,·,·
Cc1ccc(-c2ccc(NC(=O)C3C4C=CC(C4)C3C(=O)O)cc2)o1 (configuration not stated),6.8%,0.3%,39.8µM*,·,-2.6%,-2.6
Cc1cc2c(cc1S(=O)(=O)NCc1ccc(F)cc1)OCC(=O)N2,·,·,-7.8%[76.3 µM],·,·,·
COc1ccccc1CNc1nc(-c2ccc3c(c2)OCO3)nc2ccccc12,·,-4.6%,·,15.8µM*,3.0%,·
CCC(=O)N1CCc2cc(Br)cc(S(=O)(=O)N3CCC(C(=O)Nc4cccc(C)c4)CC3)c21,·,·,-9.4%[76.3 µM],·,·,·
c1csc(-c2nc3ccccn3c2Nc2ccc3c(c2)OCCO3)c1,·,·,12.6µM*,·,·,·
COc1ccc(-n2cc(CNCCc3ncc(C)[nH]3)c(-c3ccccc3Cl)n2)cc1,-2.5%,0.1%,7.08µM*,-3.8%,-2.0%,3.8
COc1ccc(N(CC(=O)Nc2cc(C)ccc2C)S(=O)(=O)c2c(C)[nH]c(=O)[nH]c2=O)cc1,·,·,-13.6%[76.3 µM],?,·,·
Cc1cc2oc(=O)c(CC(=O)NCCc3ccccc3)c(C)c2c2occ(C(C)(C)C)c12,·,·,-5.2%[76.3 µM],·,·,·
CC1=C(C(=O)Nc2cccnc2)C(c2ccc(Cl)cc2)n2nc(SCc3ccccc3)nc2N1 (configuration not stated),·,·,25.1µM*,·,·,·
N=C1C=CC(=C(c2ccc(N)cc2)c2ccc(N)cc2)C=C1,·,4.1%,·,3.55µM*,8.0%,·
COCCCNC(=S)N/N=C/c1ccc(OC)cc1,5.1%,-10.3%,-25.6%,5.0%,7.0%,-3.9
Cn1c(=O)c2sccc2n2c(CCCC(=O)Nc3ccc(F)c(F)c3)nnc12,·,·,2µM*,·,·,·
CCOC(=O)CNc1c(-c2ccc(O)cc2)nc2ccc(Cl)cn12,8.9%,1.3%,22.4µM*,?,-7.3%,-11.9
C(=N\N1CCN(C2c3ccccc3-c3ccccc32)CC1)/c1ccncc1,2.5%,-1.5%,-9.5%,-11.9%,-5.1%,-6.5
CCn1cnc2cc(NCc3cccc(OC)c3O)ccc21,1.1%,-8.0%,15.7µM*,17.4%,-4.5%,0.6
Cc1cc(C)c2c(-n3cccc3)c(C(=O)NCCCN3CCCCC3C)sc2n1 (configuration not stated),·,·,4.9%[76.3 µM],·,·,·
O=C1C2=CC[C@H]3C(=O)N(C[C@@H]4CCCO4)C(=O)[C@@H]3[C@@H]2[C@H](O)[C@@H]2O[C@H]12,·,1.2%[17.5 µM],·,8.4%[12.8 µM],3.8%[17.4 µM],·
SMILES,GAA inh,aGal spleen mod,GAA glycogen mod,N370S GC,aGlu spleen mod,GLA inh pH 4.5
O=C(CC(c1ccccc1)c1cc(Br)ccc1O)NCCN1CCOCC1 (configuration not stated),-0.2%,39.8µM*,28.4%,6.3%,-26.5%,4.6
CC(=O)Nc1ccc(N/C=C/C(=O)c2ccco2)cc1,-6.0%,-1.6%,-6.9%,12.6%,-2.7%,-2.9
COc1cc(-c2nc3ccccn3c2NCC2CCCO2)ccc1O (configuration not stated),2.9%,8.2%,28.2µM*,-11.3%,1.3%,7.5
COc1ccc(C2SCC(=O)N2CCc2ccc(OC)c(OC)c2)cc1 (configuration not stated),1.2%,5.4%,5.62µM*,-12.6%,6.8%,?
Cc1ccc(C)n1-c1ccc(-c2nnc3n2CCCCC3)s1,1.7%,3.6%,35.5µM*,0.4%,-3.0%,1.0
O=C1CC(Nc2ccc(N3CCOCC3)cc2)C(=O)N1C1CCCCC1 (configuration not stated),0.2%,8.8%,12.6µM*,-4.1%,-1.0%,1.4
COc1ccc(-c2nc(-c3ccccc3)c(NC(C)C)o2)cc1,·,-1.0%,·,-4.5%,3.3%,-4.5
COc1cccc(NC(=S)NNC(=O)c2c([N+](=O)[O-])c(C)nn2C)c1,0.7%,-1.3%,24.9µM*,-1.9%,-1.1%,2.2
CC(=O)/C=C(\C)Nc1ccccc1O,·,-3.3%,25.1µM*,-20.8%,-12.1%,-1.0
O=C1NN(c2ccccc2)C(=O)/C1=C\c1cccc(OC(=O)c2cccs2)c1,-1.1%,5.3%,20µM*,·,-10.2%,-2.5
C[C@@H]1CC2(OC3C[C@@]4(C)C5=CC[C@H]6C(C)(C)C(O[C@@H]7OC[C@@H](O)[C@H](O)[C@H]7O)CC[C@@]67C[C@@]57CC[C@]4(C)C31)OC(O)C1(C)OC21 (some centres not stated),·,13.2%,·,-13.3%,10.2%,·
O=C(NCCCCc1ccccc1)C12CN(Cc3ccccc3)CC1C(c1ccc([N+](=O)[O-])cc1)=NO2 (configuration not stated),?,-7.7%,-0.8%,10µM*,-4.3%,-18.8
Cc1ccc(C)c(NC(=O)C2CCCN(S(=O)(=O)c3ccc4[nH]c(=O)ccc4c3)C2)c1 (configuration not stated),·,·,31.6µM*,-22.8%,·,·
CSCC[C@H](NC(=O)[C@H](CC(C)C)NC(=O)CNC(=O)[C@H](Cc1ccccc1)NC(=O)[C@H](Cc1ccccc1)NC(=O)[C@H](CCC(N)=O)NC(=O)[C@H](CCC(N)=O)NC(=O)[C@@H]1CCCN1C(=O)[C@H](CCCCN)NC(=O)[C@@H]1CCCN1C(=O)[C@H](CCCN=C(N)N)NC(=O)CCCCC1SCC2NC(=O)NC21)C(N)=O (some centres not stated),·,-21.4%,·,-0.7%,-1.7%,·
CCCc1ccc2oc(C(=O)NCCN3CCCC(O)C3)c(C)c2c1 (configuration not stated),·,·,·,15.8µM*,·,·
CC(C)C(c1nnnn1Cc1ccc(F)cc1)N1CCN(c2ccc(O)cc2)CC1 (configuration not stated),14.1%,-11.2%,7.03µM*,?,7.2%,-5.1
COCCCNC(=S)Nc1ccc(C)cc1,·,10.3%,-0.4%,2.6%,4.6%,-10.1
C[C@@]12CCc3occc3[C@H]1CC[C@]13CC(=O)[C@@H](CC[C@H]12)C3,·,2.9%,·,-0.7%,3.1%,·
Nc1ccc(C(=O)C(=O)c2ccc(N)cc2)cc1,·,-3.6%,-6.9%,-13.9%,-6.1%,-4.1
O=C(CN1CCN(c2ccc(O)cc2)CC1)Nc1cc([N+](=O)[O-])ccc1Cl,2.2%,10.5%,11.2µM*,-3.5%,2.8%,-1.9

# Screens (PubChem BioAssay)
